According to PubChem BioAssay AID1159580 (chemical genetic matrix, 2015):
Screen size: about 5,500 compounds; about 2,000 (36%) were called active. Another 18% or so got no clear call; they are omitted. No stated cut-off is given here; in the data, active means normalized growth mostly below about 0.91 (no sharp cut-off); inconclusive means no clear call, values can overlap the other calls; inactive means mostly above about 0.92. This is one part of the list.

Assay: chemical genetic growth profiling, strain panel (AID 1159580);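 further: tested at 20 µM; growth read once vehicle control cultures reached saturation at 30 °C; 1 = growth at the plate median or of vehicle wells; lower values mean less growth of the strain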
Conditions: S. cerevisiae deletion strains, growth OD
[1] = locus YHR030C, strain SLT2, active compounds read low
[2] = locus YHR079C, strain IRE1, active compounds read low
[3] = locus YJL095W, strain BCK1, active compounds read low
[4] = locus YJR066W, strain TOR1, active compounds read low
[5] = locus YLR113W, strain HOG1, active compounds read low
[6] = locus YNL183C, strain NPR1, active compounds read low
[7] = locus YOR231W, strain MKK1, active compounds read low
[8] = locus YPL256C, strain CLN2, active compounds read low

Measured: normalized growth

CC(C)c1ccc(N2C=Nc3ccc(C(C)C)cc3C2)cc1
inactive: locus YAR019C, strain CDC15, active compounds read low 0.998 | locus YBL105C, strain PKC1, active compounds read low 0.995 | locus YBR135W, strain CKS1, active compounds read low 0.997 | locus YBR136W, strain MEC1, active compounds read low 0.995 | locus YBR160W, strain CDC28, active compounds read low 1 | locus YDL017W, strain CDC7, active compounds read low 1 | locus YDL028C, strain MPS1, active compounds read low 1.01 | locus YDL101C, strain DUN1, active compounds read low 1 | locus YDL108W, strain KIN28, active compounds read low 0.993 | locus YDL132W, strain cdc53, active compounds read low 0.995 | locus YDL214C, strain PRR2, active compounds read low 0.971 | locus YDR052C, strain DBF4, active compounds read low 1 | locus YDR054C, strain cdc34, active compounds read low 0.992 | locus YDR226W, strain ADK1, active compounds read low 0.984 | locus YDR477W, strain SNF1, active compounds read low 0.97 | locus YER123W, strain YCK3, active compounds read low 0.934 | locus YER133W, strain GLC7, active compounds read low 0.968 | locus YFL009W, strain cdc4, active compounds read low 1 | locus YFL029C, strain CAK1, active compounds read low 1 | locus YFR003C, strain YPI1, active compounds read low 1 | locus YFR019W, strain FAB1, active compounds read low 0.942 | locus YFR028C, strain CDC14, active compounds read low 0.987 | locus YGR040W, strain KSS1, active compounds read low 0.973 | locus YGR052W, strain FMP48, active compounds read low 1.09 | locus YGR092W, strain DBF2, active compounds read low 1.01 | [1] 0.898 | [2] 0.988 | locus YHR082C, strain KSP1, active compounds read low 1.04 | locus YHR205W, strain SCH9, active compounds read low 0.975 | locus YIL147C, strain SLN1, active compounds read low 1 | [3] 0.953 | locus YJL128C, strain PBS2, active compounds read low 0.982 | locus YJL157C, strain FAR1, active compounds read low 0.995 | locus YJR016C, strain ILV3, active compounds read low 1 | locus YJR066W, strain TOR1 (second series), active compounds read low 0.972 | [4] 1 | locus YKL048C, strain ELM1, active compounds read low 0.995 | locus YKL067W, strain YNK1, active compounds read low 0.963 | locus YKL101W, strain HSL1, active compounds read low 0.978 | locus YKL193C, strain SDS22, active compounds read low 0.997 | locus YKL203C, strain TOR2, active compounds read low 1.02 | [5] 0.97 | locus YLR133W, strain CKI1, active compounds read low 0.98 | locus YLR403W, strain SFP1, active compounds read low 0.988 | locus YML070W, strain DAK1, active compounds read low 0.96 | locus YMR001C, strain CDC5, active compounds read low 1 | locus YMR205C, strain PFK2 (second series), active compounds read low 0.972 | locus YMR277W, strain FCP1, active compounds read low 0.989 | locus YNL006W, strain LST8, active compounds read low 1.01 | locus YNL020C, strain ARK1, active compounds read low 0.987 | locus YNL161W, strain CBK1, active compounds read low 1 | [6] 0.968 | locus YNL207W, strain RIO2, active compounds read low 1.01 | locus YNL222W, strain SSU72, active compounds read low 1 | locus YNL307C, strain MCK1 (second series), active compounds read low 0.957 | locus YOL078W, strain AVO1, active compounds read low 1 | locus YOL136C, strain PFK27, active compounds read low 0.964 | locus YOR061W, strain CKA2, active compounds read low 0.999 | locus YOR119C, strain RIO1, active compounds read low 1.08 | [7] 0.99 | locus YOR329C, strain SCD5, active compounds read low 0.998 | locus YPL031C, strain PHO85, active compounds read low 0.973 | locus YPL153C, strain RAD53, active compounds read low 0.983 | locus YPL204W, strain HRR25, active compounds read low 0.949 | locus YPL209C, strain IPL1, active compounds read low 1 | [8] 0.97 | locus YPR025C, strain CCL1, active compounds read low 1 | locus YPR106W, strain ISR1, active compounds read low 0.998 | locus YPR111W, strain DBF20, active compounds read low 0.985 | strain NNK1, active compounds read low 1.01 | strain TSCII, active compounds read low 1.01

O=C(O)C1=CCNCC1
inactive: locus YAL013W, strain DEP1, active compounds read low 0.953 | locus YAL021C, strain ccr4, active compounds read low 0.979 | locus YAL026C, strain drs2, active compounds read low 1.02 | locus YAL030W, strain snc1, active compounds read low 1.02 | locus YBL061C, strain skt5, active compounds read low 1.01 | locus YBR009C, strain hhf1, active compounds read low 1.03 | locus YBR023C, strain chs3, active compounds read low 1.01 | locus YBR171W, strain sec66, active compounds read low 1.01 | locus YBR231C, strain swc5, active compounds read low 1.05 | locus YBR279W, strain paf1, active compounds read low 1.01 | locus YCL011C, strain gbp2, active compounds read low 1.01 | locus YCL016C, strain dcc1, active compounds read low 1.02 | locus YCL061C, strain MRC1 (second series), active compounds read low 0.984 | locus YCL061C, strain MRC1, active compounds read low 1.02 | locus YCL069W, strain vba3, active compounds read low 1.01 | locus YCR088W, strain abp1, active compounds read low 1.02 | locus YDL005C, strain med2, active compounds read low 1.01 | locus YDL040C, strain nat1, active compounds read low 1 | locus YDR001C, strain nth1, active compounds read low 1.01 | locus YDR069C, strain doa4, active compounds read low 1.03 | locus YDR137W, strain rgp1, active compounds read low 0.985 | locus YDR150W, strain NUM1, active compounds read low 0.991 | locus YDR159W, strain sac3, active compounds read low 1.02 | locus YDR195W, strain ref2 0.996 | locus YDR297W, strain sur2, active compounds read low 1.01 | locus YDR334W, strain swr1, active compounds read low 1.02 | locus YDR335W, strain msn5, active compounds read low 1.02 | locus YDR363W, strain ESC2, active compounds read low 0.979 | locus YDR392W, strain spt3, active compounds read low 0.98 | locus YEL003W, strain gim4, active compounds read low 1.02 | locus YEL037C, strain rad23, active compounds read low 1.01 | locus YEL061C, strain CIN8 (second series), active compounds read low 1.01 | locus YER002W, strain NOP16, active compounds read low 0.993 | locus YER015W, strain faa2, active compounds read low 1.02 | locus YER016W, strain bim1, active compounds read low 1.02 | locus YER111C, strain swi4, active compounds read low 1.01 | locus YER155C, strain BEM2 (second series), active compounds read low 1.05 | locus YFR010W, strain ubp6, active compounds read low 1.02 | locus YGL167C, strain pmr1, active compounds read low 1.02 | locus YGL173C, strain kem1, active compounds read low 1.01 | locus YGL227W, strain vid30, active compounds read low 1.01 | locus YGL240W, strain doc1, active compounds read low 1.03 | locus YGL253W, strain hxk2, active compounds read low 1.01 | locus YHR013C, strain ard1, active compounds read low 1.02 | locus YHR027C, strain rpn1, active compounds read low 1.02 | [1] 1.04 | [2] 1.05 | locus YHR142W, strain chs7, active compounds read low 0.988 | locus YJL092W, strain hpr5, active compounds read low 1.01 | locus YJL095W, strain BCK1 (second series), active compounds read low 1.02 | [3] 1.03 | locus YJL115W, strain asf1, active compounds read low 1.02 | locus YJL129C, strain trk1, active compounds read low 1.01 | locus YJL154C, strain vps35, active compounds read low 1.01 | locus YJL164C, strain tpk1, active compounds read low 1.01 | locus YJL166W, strain qcr8, active compounds read low 1.01 | locus YJL187C, strain SWE1, active compounds read low 1.01 | [4] 0.961 | locus YJR075W, strain HOC1, active compounds read low 0.978 | locus YKL160W, strain elf1, active compounds read low 0.99 | locus YKR026C, strain gcn3, active compounds read low 1.02 | locus YKR091W, strain srl3, active compounds read low 1.01 | locus YLL001W, strain dnm1, active compounds read low 1.01 | locus YLL026W, active compounds read low 1.01 | locus YLL041C, strain sdh2, active compounds read low 1.01 | locus YLR027C, strain aat2, active compounds read low 1.01 | [5] 1.06 | locus YLR221C, strain rsa3, active compounds read low 1.02 | locus YLR258W, strain gsy2, active compounds read low 1.04 | locus YLR262C, strain YPT6 (second series), active compounds read low 1.01 | locus YLR320W, strain mms22, active compounds read low 1.03 | locus YLR342W, strain FKS1, active compounds read low 1.03 | locus YLR357W, strain rsc2, active compounds read low 1.03 | locus YLR370C, strain arc18, active compounds read low 1.02 | locus YLR384C, strain iki3, active compounds read low 1.01 | locus YML120C, strain ndi1, active compounds read low 1.01 | locus YMR058W, strain fet3, active compounds read low 1.02 | locus YMR125W, strain sto1, active compounds read low 1.02 | locus YMR129W, active compounds read low 1.01 | locus YMR205C, strain PFK2, active compounds read low 1.03 | locus YMR231W, strain pep5, active compounds read low 1.01 | locus YNL071W, strain lat1, active compounds read low 1.02 | locus YNL128W, strain TEP1, active compounds read low 0.982 | locus YNL153C, strain GIM3, active compounds read low 0.965 | locus YNL175C, strain NOP13, active compounds read low 0.994 | [6] 0.958 | locus YNL209W, strain ssb2, active compounds read low 1.01 | locus YNL224C, strain SQS1, active compounds read low 0.982 | locus YNL248C, strain rpa49, active compounds read low 0.98 | locus YNL322C, strain KRE1 (second series), active compounds read low 1.01 | locus YNL322C, strain KRE1, active compounds read low 0.991 | locus YNR049C, strain mso1, active compounds read low 1.02 | locus YOR001W, strain rrp6, active compounds read low 1 | locus YOR070C, strain gyp1, active compounds read low 1.02 | locus YOR080W, strain dia2, active compounds read low 1.03 | locus YOR083W, strain WHI5, active compounds read low 0.982 | locus YOR106W, strain vam3, active compounds read low 0.986 | [7] 1.04 | locus YOR265W, strain rbl2, active compounds read low 1.01 | locus YOR270C, strain vph1, active compounds read low 1.02 | locus YOR290C, strain snf2, active compounds read low 1.01 | locus YPL051W, strain arl3, active compounds read low 1.01 | locus YPL055C, strain LGE1, active compounds read low 0.974 | locus YPL078C, strain atp4, active compounds read low 0.991 | locus YPL106C, strain sse1, active compounds read low 1.02 | locus YPL240C, strain hsp82, active compounds read low 1 | [8] 1.05
